Screens from PubChem BioAssay.
HPGD inh: qHTS Assay for Inhibitors of HPGD (15-Hydroxyprostaglandin Dehydrogenase); 15-hydroxyprostaglandin dehydrogenase [NAD(+)] (Homo sapiens), P15428; purified HPGD, NADH fluorescence kinetic, PGE2 substrate; Potency, µM, for the others: at the top dose activity change, negative = inhibition, actives largely listed as inhibitors; 150,000 compounds, 4.3% hits; AID 894, 2007; note: potency is the fitted concentration of half-maximal effect
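20 nM HPGD preincubated 15 min at room temperature with compound in 50 mM Tris-HCl pH 8, 0.01% Tween 20. Started with 1 mM NAD+ and 30 uM prostaglandin E2; NADH fluorescence (360/450 nm) read 5 times over 30-s intervals, last minus first.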
ALDH1A1 block: qHTS Assay for Inhibitors of Aldehyde Dehydrogenase 1 (ALDH1A1); Purified ALDH1A1, NADH fluorescence, propionaldehyde substrate; Potency, µM (titrated, usually from 75.3 µM), without a hit: top-dose activity, negative = inhibition, usual class: inhibitors; 220,000 compounds, 7.3% hits; AID 1030, 2008;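 note: potency is the fitted concentration of half-maximal effect; plate controls were no enzyme wells and a reference inhibitor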
Target sequence (P00352 whole entry, looked up): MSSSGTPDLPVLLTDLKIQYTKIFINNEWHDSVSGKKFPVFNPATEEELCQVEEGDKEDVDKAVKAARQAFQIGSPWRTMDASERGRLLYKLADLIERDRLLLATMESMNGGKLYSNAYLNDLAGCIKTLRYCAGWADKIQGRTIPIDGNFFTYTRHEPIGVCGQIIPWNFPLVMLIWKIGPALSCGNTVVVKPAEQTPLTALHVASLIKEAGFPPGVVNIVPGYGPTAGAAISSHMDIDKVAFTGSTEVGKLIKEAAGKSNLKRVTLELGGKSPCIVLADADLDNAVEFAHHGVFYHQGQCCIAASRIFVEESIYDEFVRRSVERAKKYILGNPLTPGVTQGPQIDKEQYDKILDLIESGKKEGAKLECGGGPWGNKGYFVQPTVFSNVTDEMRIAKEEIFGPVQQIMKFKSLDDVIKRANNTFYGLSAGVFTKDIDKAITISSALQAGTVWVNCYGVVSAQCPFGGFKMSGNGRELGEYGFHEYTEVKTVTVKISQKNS
PNC assembly inh: High Content Assay for Compounds that inhibit the Assembly of the Perinucleolar Compartment; PC3M PTB-GFP, PNC prevalence imaging, 16 h; stronger effect = lower value; activity change (PNC), negative = inhibition, % at 10 µM; 140,000 compounds, 3.1% hits; AID 2417, 2010;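 active = readout at or below -70, meaning at least 70% loss of cells showing the perinucleolar compartment, a nuclear body marking cancer cells; inconclusive = readout between -30 and a set limit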;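 note: plate controls were DMSO wells for no effect and camptothecin positive control wells for full effect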
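Read-out is percentage of cells bearing a perinucleolar compartment, from automated 20x imaging of fixed, Hoechst-stained PC3M PTB-GFP cells. Cells were seeded 4 h, then exposed 16 h to compound (23 nl of library stock) in duplicate plates.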
* hit, by the source's call; ? = inconclusive; / = not tested or not shown; [ ] = dose if it differs, or a comment. This is a sample that favours compounds with a hit; in the whole collection about 11% have one here. Unless noted, calls come from the whole dose curve; as a rule, active = well fitted inhibition curve with a large enough effect (not every such curve was filed as active); inconclusive = small, poorly fitted or top-dose-only effect, or another doubt; inactive = no such curve, though single readings can be large or run the other way. Unless noted, % is set by controls: 0 for no effect and ±100 for the full control effect.

SMILES | HPGD inh | ALDH1A1 block | PNC assembly inh
Cc1ccc(OCc2csc(N)n2)cc1 | / | 5% | /
CSCC[C@H](NC(=O)OC(C)(C)C)C(=O)N/N=C/c1ccc2nccnc2c1 | / | -14% | /
COc1ccc(CCCn2ncc3c2nc(N)n2nc(-c4ccco4)nc32)cc1 | ? | -7% | /
CCN(C(=O)COc1cc(=O)n(CC)c2ccccc12)c1cc(Cl)ccc1OC | -7% | 5% | 20
Cc1ccc(S(=O)(=O)Nc2ccc(O)c(C(=O)O)c2)c(C)c1 | -9% | ? | /
Cc1nc(-c2ccc(NS(=O)(=O)c3ccccc3)cc2)cs1 | / | 6% | /
CC1(C)SC2C(N3C(=O)C(c4ccccc4)NC3(C)C)C(=O)N2C1C(=O)O (stereo not drawn) | -20% | -5% | /
Cc1cc(C)c2c(=O)[nH]c(SCC(=O)N3CCCCC3)nc2n1 | ? | ? | 26
Cc1sc2nc(CSc3ccccc3)nc(N3CCC(C(N)=O)CC3)c2c1C | / | -15% | /
Cc1cccc(Nc2ncnc3c2cnn3Cc2ccccc2)c1 | / | 22µM* | /
O=c1cc(CN2CCN(c3ccccc3O)CC2)nc2sccn12 | ? | 25µM* | -22
CC(C)(C)c1ccc(C(=O)NCC(=O)OCC(=O)c2ccc3c(c2)-c2ccccc2C3)cc1 | -16% | 6% | 45
CC1=NN(C(N)=S)C(=O)C1N=Nc1c(C)cc(C)cc1C (stereo not drawn) | -21% | -14% | 7
Cn1nnnc1SCC(=O)c1ccc(Br)s1 | -15% | ? | -7
COc1cc(OC)c2c(=O)c(-c3ccc4c(c3)OCO4)coc2c1 | -3% | ? | /
CCOC(=O)c1c(NC(=O)Cn2ccsc2=N)sc(C)c1C | / | 3% | /
COc1ccc(CC(=O)NCc2n[nH]c(=S)n2-c2cccc(Cl)c2)cc1 | / | 0% | /
COCCN1C(=O)N[C@@H](CCc2ccccc2)C(C(=O)OC)=C1C | -6% | -6% | /
COc1cc2c(cc1OC)CN(CC(=O)Nc1ccc3c(c1)OCO3)CC2 | -1% | 0% | -24
O=C1C2C3C=CC(C2C(=O)N1C1CCCCC1)C1C(=O)N(C2CCCCC2)C(=O)C31 (stereo not drawn) | -1% | 2.8µM* | -2
N[C@]1(C(=O)O)CCc2cc(P(=O)(O)O)ccc21 | 1% | -15% | /
Cc1cc(C)nc(SCC(=O)N/N=C/c2cccc([N+](=O)[O-])c2)n1 | ? | -16% | -3
FC(F)Oc1ccc(/C=N/c2c(-c3ccc(OC(F)F)cc3)nc3n2CCS3)cc1 | ? | 3.5µM* | 321
O=C(CO/N=C/c1ccccc1OC(F)F)NCc1cccs1 | 16µM* | 8% | -29
COC(=O)c1ccc(Cl)cc1NC(=O)/C=C/c1ccc(C)o1 | ? | 20µM* | -124*
SMILES | HPGD inh | ALDH1A1 block | PNC assembly inh
COc1cc(/C=N/NC(=O)c2cnccn2)cc(OC)c1OC | -23% | -3% | -29
CC(C)NC(=O)c1ccc(C2SCC(=O)N2Cc2ccccc2)cc1 (stereo not drawn) | 3.2µM* | -4% | 138
Cc1ccccc1Nc1nc(N)nc(CN2CCN(Cc3ccc4c(c3)OCO4)CC2)n1 | / | -5% | /
COc1ccc(-n2c(SCc3ccc([N+](=O)[O-])cc3)nnc2-c2ccc(C)cc2)cc1 | -24% | 10% | ?
CCCCCCCCCCCCCCCCCC(=O)NCC(COP(=O)([O-])OCC[N+](C)(C)C)OCC (stereo not drawn) | -14% | -6% | /
Cc1ccc(/C=N/n2c(-c3ccncc3)n[nH]c2=S)cc1 | 20µM* | ? | ?
CC1=NN(c2ccc(C)cc2)C(=O)/C1=C\c1ccc(Br)s1 | -19% | 2% | -27
O=C(COC(=O)C1(c2ccc(F)cc2)CCCC1)N1CCN(C(=O)c2ccco2)CC1 | -2% | 20µM* | ?
Cc1ccc(NC(=O)NNc2cccc(Cl)n2)cc1 | -5% | ? | 56
NC(=S)N/N=C/c1ccc(-c2ccccc2)o1 | / | -15% | /
Cc1[nH]c2ccccc2c1Cc1n[nH]c(=S)n1C | 35µM* | -12% | 3
O=C(COC(=O)C12CC3CC(CC(C3)C1)C2)Nc1ccc([N+](=O)[O-])cc1Cl | -7% | ? | 27
O=C(NC(=S)Nc1ccc(N2CCOCC2)c(Cl)c1)c1cncc(Br)c1 | 22µM* | 7.9µM* | ?
O=C(CCC1CCCCC1)NC1=NCCS1 | -6% | -8% | -89*
Cc1ccc(S(=O)(=O)N2CCN(S(=O)(=O)c3ccccc3)C2)cc1 | 2% | -4% | -22
CN(NC1OC(=O)c2ccccc21)c1ccccc1[N+](=O)[O-] (stereo not drawn) | / | 7% | /
CC(C)NC(=O)CSCc1c(F)cccc1Cl | 16µM* | ? | -7
CC(=O)Nc1cccc(NC(=O)CSc2ncc(-c3ccc(Cl)cc3)n2Cc2ccco2)c1 | -24% | -10% | -17
CCOc1cc(C2NC(=O)NC(O)(C(F)(F)F)C2C(=O)c2ccc(Cl)cc2)ccc1O (stereo not drawn) | -14% | ? | 26
O=C(Nc1ncc(C(F)(F)F)cc1Cl)c1ccc(S(=O)(=O)N2CCOCC2)cc1 | / | -1% | /
CN1CCC(N(C)C(=O)c2sc3cc(F)ccc3c2Cl)CC1 | / | 9% | /
COc1ccc(/C=C/C(=O)NC(=S)Nc2ccc(S(=O)(=O)Nc3nccnc3OC)cc2)cc1 | ? | ? | -1
COc1cccc(C2CC(c3c(F)cccc3Cl)n3nc(N)nc3N2)c1 (stereo not drawn) | -9% | 4% | -110*
Cc1nn(-c2ccccc2)c(C)c1C(=O)Nc1ccc(N2CCOCC2)cc1 | / | -5% | /
CN(Cc1ccccc1)C(=O)CCCn1c(=O)[nH]c2cc(Cl)ccc2c1=O | 25µM* | -8% | 51
SMILES | HPGD inh | ALDH1A1 block | PNC assembly inh
O=C(Sc1nnnn1C1CCCCC1)c1cccs1 | 25µM* | 10µM* | ?
CCOc1ccccc1NC(=O)c1cc(C(=O)Nc2ccccc2OCC)cc(N2C(=O)CCC2=O)c1 | / | -2% | /
C=CCn1c(SCC(=O)N2CCOCC2)nc(O)c(Cc2ccccc2)c1=O | -8% | 7% | -20
C=C(C(C)=O)C(O)c1cccc(OC)c1 (stereo not drawn) | -10% | 15% | /
COc1ccc(C(=O)NC(=S)NCc2ccccc2)cc1 | -9% | 22µM* | ?
N#Cc1cnc(NOCc2ccc(Cl)cc2)nc1 | / | 6% | /
Clc1ccc(Nc2ccccc2)nn1 | / | 21% | /
COCCn1c(=O)c(-c2ccccc2)nc2cnc(Nc3ccccc3)nc21 | -3% | 2% | /
NC[C@H]1O[C@@H](n2cnc3c(=O)[nH]c(N)nc32)[C@@H](O)[C@@H]1O | -7% | 3%[13.5 µM] | /
CCOC(=O)C1=C(CC)Nc2ccccc2N=C1NC(=O)c1ccc(S(=O)(=O)N2CCCC2)cc1 | / | 14µM* | /
CCN(CC)C(=O)C(Sc1ccccc1)c1ccccc1 (stereo not drawn) | 4% | 4% | 13
O=C(Nc1nnc(COc2ccc(Cl)cc2)s1)c1cccs1 | 25µM* | 10µM* | 14
O=CC(O)C(O)C(O)C(O)CO (stereo not drawn) | 0% | -4% | /
Clc1cc(Cl)cc(Cl)c1 | 1% | 3% | /
NC(=O)c1ccc(N=C2C(=O)Nc3ccc([N+](=O)[O-])cc32)cc1 | / | 13µM* | /
c1ccc(NCC2OCc3ccccc3CO2)cc1 | -9% | 3% | 39
